HCV inhibitor – qHTS Assay for Inhibitors of Hepatitis C Virus (HCV); Huh7.5.1 HCVcc-Cre infection, luciferase reporter, 44 h; Potency, µM (series often up to 41.8 µM), for the others: at the highest dose activity change, negative = inhibition, most hits filed as inhibitors; hit rate 3.4% among 340,000; note: potency is the fitted concentration of half-maximal effect
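Seed cells (1,000/well) for 4 h; treat with compound and infect with HCVcc-Cre, moi about 0.5. Incubate 44 h, then detect luciferase activity.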
Pf growth 96h – Primary qHTS for delayed death inhibitors of the malarial parasite plastid, 96 hour incubation. P. falciparum luciferase reporter growth, 96 h. Potency, µM (doses to about 28.7 µM), without a hit: at the top dose activity change, negative = inhibition, usual class: inhibitors. hit rate 6.9% among 320,000; note: potency is the fitted concentration of half-maximal effect
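Parasite growth measured via integrated firefly luciferase reporter in P. falciparum. Infected erythrocytes at 2% hematocrit, 0.05% parasitemia final were treated 96 hours at 37 C under 5% CO2, and luminescence was read.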
Pf growth 48h – Primary qHTS for delayed death inhibitors of the malarial parasite plastid, 48 hour incubation | Potency, µM (top dose mostly 28.7 µM), for inactives: at the highest dose activity change, negative = inhibition, hits mostly inhibitors | AID 504832, 2011 | P. falciparum luciferase growth in erythrocytes, 48 h | hit rate 5.9% among 310,000; note: potency is the fitted concentration of half-maximal effect
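Compounds are pin-transferred into medium, infected erythrocytes (2% hematocrit, 0.1% parasitemia final) are added, and plates sit one parasite generation at 37 C in 5% CO2. Detection reagent is then added and luminescence measured.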
HCMV inh – qHTS Assay for inhibitors of the human cytomegalovirus (HCMV); AID 1259415, 2018; hit rate 4.5% among 410,000; activity change, negative = inhibition, % at 57.5 µM; HFF cells, HCMV-luciferase reporter, 72 h; hits give low values; in the data active = activity change below about -60%; inconclusive = no clear call, values can overlap the other calls; inactive = above about -39%
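Steps: HFFs plated, 16 h 37C; compounds added; HCMV-luciferase added to MOI 1 PFU/cell; 72 h 37C; OneGlo reagent, 5 min room temperature; luminescence read, normalized to controls.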
Numbers without * were called inactive; ? = inconclusive; . = no result shown; ! = not active in a repeat; [ ] = remark or other dose. Rows were chosen to be rich in hits. Some 13% of all compounds tested hit in one or more screens of this group. Unless noted, calls come from the whole dose curve; as a rule, active = well fitted inhibition curve with a large enough effect; inconclusive = small, poorly fitted or top-dose-only effect, or another doubt; inactive = no such curve, though single readings can be large or run the other way. % is set by controls: 0 for no effect and ±100 for the full control effect.

SMILES	HCV inhibitor	Pf growth 96h	Pf growth 48h	HCMV inh
CC(=O)Nc1ccc(SC[C@H](Cc2ccccc2)N2CCN(CC(C)C)CCC2=O)cc1	5%	4.7µM*	7.4µM*	-15
COc1ccccc1NC(=O)CC(C)n1nc(C)cc1C (stereo unspecified)	.	.	.	-2
C[C@@H]1CN([C@H](C)CO)C(=O)CCCn2nncc2CO[C@@H]1CN(C)C(=O)NC1CCCCC1	.	.	.	-18
CCCN1CCN(C(=O)c2cc3c(s2)-c2ccccc2OC3)CC1	-9%	24%	49%	61
COc1cc(OC)cc(C(=O)O/N=C(\N)c2ccccn2)c1	?	?	?	-61*
COc1cc(O)ccc1-c1nc2cc(C)ccn2c1Nc1ccccc1C	.	.	.	-14
CS(=O)(=O)c1cccc(Nc2cc3c(cn2)cc(-c2ccccc2)n3Cc2ccccc2)c1	.	.	.	15
COc1ccc(C(=O)Nn2c(CC(C)C)nc3cc(Cl)ccc3c2=O)c(OC)c1	-27%	?	-7%	26
Cc1ccc(S(=O)(=O)N2CCN(C(=S)NCc3ccc4c(c3)OCO4)CC2)cc1	?	?	1.9µM*	-12
COc1ccc(OC)c(NC(=O)CCc2c(C)nc3c(c(C)nn3C(C)(C)C)c2C)c1	.	.	.	-4
CCOC(=O)C1CCCN(S(=O)(=O)c2cc(OCC(=O)NC3CCCCC3)c(C)cc2Cl)C1 (stereo unspecified)	?	0.47µM*	.	-26
CC1CC(C)CN(CCCNC(=O)c2cc3c(s2)-c2ccccc2OC3)C1 (stereo unspecified)	8.9µM*	20%	2.9µM*	?
FC(F)(F)c1cc(CCN2CCNC[C@@H]2CC2CCCCC2)cc(C(F)(F)F)c1	?	.	.	-99*
Cc1ccc(NC(=O)c2ccc(=O)n(CC(=O)Nc3cc(C)cc(C)c3)n2)cc1	.	.	.	47
CNC(=O)C1CCC(Cn2c(=O)c3sccc3n(CC(=O)Nc3ccccc3)c2=O)CC1 (stereo unspecified)	.	.	.	3
c1coc(-c2nnc(-c3ccco3)nn2)c1	19%	6.6µM*	?	15
CCC(C)Sc1oc(-c2ccco2)nc1S(=O)(=O)c1ccc(Cl)cc1 (stereo unspecified)	.	.	.	-16
COc1ccc(C(=O)CSC2=C(C#N)C3(CCCCC3)C(C#N)=C(N)N2)cc1	?	4%	12µM*	-27
O=C(Nc1ccc2c(c1)N(S(=O)(=O)c1cccs1)CCC2)c1c(F)cccc1Cl	14µM*	?	?	-27
CCOC(=O)N(C)c1c(CC)nc2c(OCc3ccc(Cl)cc3)cccn12	.	.	.	-89*
CCOC(=O)C1(Cc2cccc(OC)c2)CCN(Cc2cccc(OC)c2OC)CC1	10µM*	?	?	?
C[C@]12CCC(=O)C=C1CCC1C2C(=O)C[C@]2(C)C1CC[C@]2(O)C(=O)CO (stereo partly specified)	.	2%	-6%	.
CC(=C/c1ccccc1)/C=N/NC(=O)c1ccccn1	1%	13%	?	7
C=C(C)CSc1nnc([C@H](CCSC)NC(=O)OC(C)(C)C)o1	15%	10µM*	.	2
COc1ccc(NC(=O)C2CC(=O)N(Cc3ccc(C)cc3)C2)cc1S(=O)(=O)N1CCCCC1 (stereo unspecified)	?	?	?	-8
SMILES	HCV inhibitor	Pf growth 96h	Pf growth 48h	HCMV inh
FC(F)(F)c1ccc2c(c1)n(Cc1ccccc1)c1[n+]2CCCCC1	9%	?	6.6µM*	-66*
O=C1ON=C(c2ccccc2)/C1=C/c1ccc(-c2ccccc2[N+](=O)[O-])o1	1%	8.3µM*	?	-98*
COc1ccccc1N(CC(=O)N/N=C/c1ccc(OCC(=O)NCc2ccco2)cc1)S(=O)(=O)c1ccc(C)cc1	5µM*	?	.	.
c1ccc(-c2cn(-c3ccccc3)c3[n+]2CCCS3)cc1	-19%	?	?	-33
CCc1ccc(C(=O)COC(=O)c2n[nH]c3ccccc23)cc1	-19%	120%	130%	-65*
CCOC(=O)c1ccc2[nH]cc(C(C)=O)c(=O)c2c1	3%	3%	4.7µM*	-5
COc1cccc(Cn2c(C)c(CNCc3cccc(C)c3)c(C(=O)O)c2C)c1	.	.	.	-11
COc1ccc2nc(N(Cc3cccnc3)C(=O)c3ccco3)sc2c1	.	.	.	54
O=C(Nc1c2c(nn1-c1ccc([N+](=O)[O-])cc1)CS(=O)(=O)C2)c1ccccc1F	8%	-6%	20%	2
COc1ccc2c(c1)c1c(c(=O)n(-c3cccc(C)c3)c(=O)n1CC(=O)N1CCCC1)n2C	.	.	.	-29
C=C(C)CSc1cc(C)nc2c(-c3ccccc3)c(C)nn12	?	10µM*	6.6µM*	-85*
Clc1ccc(SCc2cn3ccsc3n2)cc1	-28%	10µM*	-20%	58
OC1CCCN(Cc2nc(Cc3ccccc3Cl)no2)C1 (stereo unspecified)	4%	10µM*	40%	-19
COc1cccc(-c2nc(CS(=O)(=O)CC(=O)Nc3ccc(C)c(Cl)c3)c(C)o2)c1	.	.	.	-1
CCCCOc1ccc(S(=O)(=O)Nc2cc(OC)ccc2OC)cc1	10µM*	57%	5%	?
COc1ccc(Cl)cc1C(=O)Nc1ccc2c(c1)OCCO2	?	?	201%	197
COC(=O)CSc1nnc(CNC(=O)c2ccc(S(=O)(=O)N3CCCCC3)cc2)n1C	8%	1.5µM*	6%	4
c1coc(CNc2c3c(nc4ncnn24)CCCC3)c1	-26%	36%	-2%	11
Cc1cc(NC(=O)CCC(=O)N(c2ccccc2)C(C)C(=O)NC2CCCC2)no1 (stereo unspecified)	7%	23%	11%	1
COc1ccc(OC)c(CCNC(=O)CC2Oc3ccc(C)cc3NC2=O)c1 (stereo unspecified)	-6%	10µM*	.	-6
CC1CCCN(C(=O)COC(=O)Cn2cnc3ccccc32)C1 (stereo unspecified)	6%	.	.	-22
CC1(C)Cc2c(sc(NC(=O)c3ccc4ncsc4c3)c2C(N)=O)C(C)(C)N1	?	107%	83%	85
CCOC(=O)c1ccccc1NC(=O)Cn1nnc2sc3c(c2c1=O)CCCC3	.	.	.	8
Cc1ccnc(NS(=O)(=O)c2cc(-c3cc(C)no3)ccc2C(C)C)c1	-2%	10µM*	23%	-6
CC(=O)c1ccc(N2CCN(S(=O)(=O)c3ccc4c(c3)CC(C)N4C(=O)C3CC3)CC2)cc1 (stereo unspecified)	3.5µM*	?	7.4µM*	-14
COc1ccc(NC(=S)NC(C)C(c2ccccc2)N2CCOCC2)cc1 (stereo unspecified)	5%	15µM*	?	-9
CCN(CC)CCOc1c(C)cccc1Cl	8%	13%	1%	-33
NS(=O)(=O)c1ccc(CCNCC(=O)NC2CC2)cc1	14%	29%	33%	24
O=C(Cc1csc(-c2ccc(F)cc2)n1)Nc1cccc(S(=O)(=O)NC2=NCCC2)c1	1%	6.6µM*	-29%	?

Screening data: PubChem BioAssay, National Center for Advancing Translational Sciences (NCATS)
